For some assays here: Measured potencies and affinities stand elsewhere. The source made the active and inactive calls. Unless noted, no rule for the calls is given here.
Columns and labels:
[1] = antimalarial activity against Dd2 strain (AID 2302;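 active = growth inhibition above 50% at the single 2 µM test dose, taken to imply half-maximal potency below 2 µM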;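 also: 0% = DMSO untreated growth and 100% = chloroquine plus artemisinin killed control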); details: P. falciparum Dd2 in RBCs, LDH growth readout, 72 h; at 2 µM; hits give high values
[2] = HepG2 cytotoxicity, primary screen, cytotoxicity control for P. falciparum antimalarial project, cell-based, ATP luminescence (AID 2303;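 active = inhibition above 50%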;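 also: 0% = DMSO wells and 100% = digitonin-killed cells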); details: HepG2 viability, 24-48 h, at 10 µM, hits give high values
[3] = molecular target: L-lactate dehydrogenase (Plasmodium falciparum (isolate CDC / Honduras)) (UniProt Q27743); test: PfLDH activity inhibition – cell lysate, 3D7 strain, counter-screen for P. falciparum growth inhibition project (AID 2304);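 also: 0% = vehicle and 100% = reference inhibitor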; details: P. falciparum 3D7 crude extract, LDH APAD/NBT absorbance; at 2 µM; hits give high values
Sequence of L-lactate dehydrogenase (Plasmodium falciparum (isolate CDC / Honduras)) (Q27743 whole entry, looked up): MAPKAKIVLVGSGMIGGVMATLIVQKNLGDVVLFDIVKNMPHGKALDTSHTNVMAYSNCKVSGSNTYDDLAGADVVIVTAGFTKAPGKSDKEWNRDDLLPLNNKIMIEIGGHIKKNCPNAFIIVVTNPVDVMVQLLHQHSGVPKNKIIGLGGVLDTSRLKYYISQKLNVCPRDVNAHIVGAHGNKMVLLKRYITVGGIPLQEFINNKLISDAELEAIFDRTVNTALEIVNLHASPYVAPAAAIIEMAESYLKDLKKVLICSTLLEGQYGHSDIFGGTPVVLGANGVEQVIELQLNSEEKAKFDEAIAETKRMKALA

[4] = inhibition of 3D7 malaria parasite growth – strain 3D7 (AID 2306);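 also: 0% = DMSO wells and 100% = chloroquine plus artemisinin control wells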; details: P. falciparum 3D7 erythrocytic growth, LDH absorbance, 72 h; at 2 µM; hits give high values
[5] = molecular target: Calcium-dependent protein kinase 1 (Plasmodium falciparum (isolate 3D7)) (UniProt P62344); test: PfCDPK1 kinase inhibitors, biochemical, TCAMS library (AID 1159585; cut-off not given, nearly all actives have IC50 up to about 0.98 µM;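 also: inhibitors leave more ATP so luminescence rises with inhibition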); details: recombinant PfCDPK1, Kinase-Glo ATP depletion luminescence
Sequence of Calcium-dependent protein kinase 1 (Plasmodium falciparum (isolate 3D7)) (P62344 whole entry, looked up): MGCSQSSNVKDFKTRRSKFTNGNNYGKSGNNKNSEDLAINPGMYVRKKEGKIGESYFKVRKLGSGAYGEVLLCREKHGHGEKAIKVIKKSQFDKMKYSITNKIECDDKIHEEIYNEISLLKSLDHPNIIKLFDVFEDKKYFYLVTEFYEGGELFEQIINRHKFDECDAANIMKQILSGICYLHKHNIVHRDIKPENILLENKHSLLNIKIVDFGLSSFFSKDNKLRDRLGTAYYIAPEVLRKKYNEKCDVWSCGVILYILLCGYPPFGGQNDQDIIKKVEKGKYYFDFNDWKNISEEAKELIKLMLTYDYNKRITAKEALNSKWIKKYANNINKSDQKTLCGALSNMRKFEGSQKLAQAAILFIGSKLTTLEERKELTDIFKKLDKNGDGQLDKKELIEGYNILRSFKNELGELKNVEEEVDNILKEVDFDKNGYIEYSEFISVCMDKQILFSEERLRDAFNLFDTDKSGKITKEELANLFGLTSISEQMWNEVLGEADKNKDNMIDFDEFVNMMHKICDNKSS

[6] = molecular target: Plasmodium falciparum protein kinase 6 (PK6, PF3D7_1337100) (UniProt Q8IDW1); test: PfPK6 kinase inhibitors, biochemical, TCAMS library (AID 1159586); details: recombinant PfPK6, Kinase-Glo ATP depletion luminescence
Sequence of Plasmodium falciparum protein kinase 6 (PK6, PF3D7_1337100) (Q8IDW1 1-305): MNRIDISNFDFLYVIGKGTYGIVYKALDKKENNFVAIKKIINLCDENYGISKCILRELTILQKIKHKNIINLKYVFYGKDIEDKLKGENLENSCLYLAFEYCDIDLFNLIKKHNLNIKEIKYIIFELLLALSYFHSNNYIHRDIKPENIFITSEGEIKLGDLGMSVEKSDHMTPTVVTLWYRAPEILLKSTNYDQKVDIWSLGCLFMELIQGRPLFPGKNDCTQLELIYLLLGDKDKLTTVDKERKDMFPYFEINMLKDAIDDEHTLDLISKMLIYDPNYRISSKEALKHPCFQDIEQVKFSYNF

[7] = molecular target: Protein kinase 7 (PK7), Plasmodium falciparum 3D7 (PF3D7_0213400) (UniProt Q7YTF7); test: inhibition of Plasmodium PK7 catalytic activity – biochemical, TCAMS antimalarial set, Kinase-Glo luminescence (AID 1159587); details: recombinant PfPK7, Kinase-Glo ATP depletion luminescence
Sequence of Protein kinase 7 (PK7), Plasmodium falciparum 3D7 (PF3D7_0213400) (Q7YTF7 1-343): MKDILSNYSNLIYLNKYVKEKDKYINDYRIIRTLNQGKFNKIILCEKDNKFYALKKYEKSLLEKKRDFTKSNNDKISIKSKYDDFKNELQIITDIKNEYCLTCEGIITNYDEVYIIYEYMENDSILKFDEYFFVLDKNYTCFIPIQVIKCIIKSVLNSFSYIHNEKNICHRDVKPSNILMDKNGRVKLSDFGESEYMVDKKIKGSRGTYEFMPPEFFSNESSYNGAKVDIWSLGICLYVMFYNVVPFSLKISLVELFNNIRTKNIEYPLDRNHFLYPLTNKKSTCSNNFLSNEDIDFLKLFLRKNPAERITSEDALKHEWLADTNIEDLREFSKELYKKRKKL

[8] = molecular target: Calcium-dependent protein kinase 4 (Plasmodium falciparum (isolate 3D7)) (UniProt Q8IBS5); test: PfCDPK4 kinase inhibitors, biochemical, TCAMS library (AID 1159588; cut-off not given, nearly all actives have IC50 up to about 0.91 µM); details: recombinant PfCDPK4, Kinase-Glo ATP depletion luminescence
Sequence of Calcium-dependent protein kinase 4 (Plasmodium falciparum (isolate 3D7)) (Q8IBS5 whole entry, looked up): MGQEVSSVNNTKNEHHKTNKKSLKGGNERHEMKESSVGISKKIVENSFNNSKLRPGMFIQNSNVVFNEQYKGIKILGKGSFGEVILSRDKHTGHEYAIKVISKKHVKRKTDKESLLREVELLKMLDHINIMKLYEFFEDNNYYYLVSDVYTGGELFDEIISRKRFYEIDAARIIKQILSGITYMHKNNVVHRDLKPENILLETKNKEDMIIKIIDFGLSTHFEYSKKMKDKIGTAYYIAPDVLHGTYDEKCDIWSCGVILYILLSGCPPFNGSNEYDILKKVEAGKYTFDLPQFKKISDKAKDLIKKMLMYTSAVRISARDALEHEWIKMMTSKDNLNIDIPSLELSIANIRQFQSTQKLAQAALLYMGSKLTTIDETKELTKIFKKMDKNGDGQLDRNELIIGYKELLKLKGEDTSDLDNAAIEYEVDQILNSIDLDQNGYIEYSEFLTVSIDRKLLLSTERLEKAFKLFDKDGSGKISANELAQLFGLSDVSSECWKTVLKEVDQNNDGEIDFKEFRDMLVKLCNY

O=C(NCc1ccc(Cl)cc1)c1ccc(C(=O)NCC2CCCN2CC2CCCCC2)cc1 (stereo not given)
active: growth inhibition [4] 97%
inactive: growth inhibition [1] 10% | inhibition [2] 21% | inhibition [3] -11% | outcome [5] | outcome [6] | outcome [7] | outcome [8]

CCc1ccc(C2=Nn3c(nnc3-c3cccs3)SC2)cc1
active: growth inhibition [4] 93%
inactive: growth inhibition [1] 20% | inhibition [2] 9% | inhibition [3] 0% | outcome [5] | outcome [6] | outcome [7] | outcome [8]

C=CCC(CC=C)N1C(=O)C(c2ccccc2)(c2ccccc2)N=C1N
inactive: inhibition [2] 35% | inhibition [3] -3% | outcome [5] | outcome [6] | outcome [7] | outcome [8]
active: growth inhibition [1] 97% | growth inhibition [4] 98%

Cc1[nH]c(C)c(-c2ccc(OCc3ccc(F)cc3)cc2)c(=O)c1Cl
inactive: inhibition [2] -10% | inhibition [3] -1% | outcome [5] | outcome [6] | outcome [7] | outcome [8]
active: growth inhibition [1] 96% | growth inhibition [4] 95%

COc1cccc(NC(=O)Nc2cc(C)nc3ccccc23)c1
active: growth inhibition [4] 100%
inactive: growth inhibition [1] 48% | inhibition [2] 2% | inhibition [3] -1% | outcome [5] | outcome [6] | outcome [7] | outcome [8]

O=S(=O)(NCCN1CCCC1)c1ccc(-c2ccc(CNCc3ccccc3)cc2)cc1F
inactive: growth inhibition [1] 39% | inhibition [2] 35% | inhibition [3] 4% | outcome [5] | outcome [6] | outcome [7] | outcome [8]
active: growth inhibition [4] 83%

CC(C)c1cccc(OCC2CCN(c3ncc(C(=O)Nc4ccccc4)cc3Cl)CC2)c1
active: growth inhibition [1] 88% | growth inhibition [4] 89%
inactive: inhibition [2] 9% | inhibition [3] -2% | outcome [5] | outcome [6] | outcome [7] | outcome [8]

CC(C)(C)OC(=O)NCc1ccc(Nc2nnc(-c3ccc(OCC(=O)NCc4cc(C(F)(F)F)cc(C(F)(F)F)c4)c([N+](=O)[O-])c3)o2)cc1
active: growth inhibition [1] 92% | growth inhibition [4] 97%
inactive: inhibition [2] 24% | inhibition [3] -1% | outcome [5] | outcome [6] | outcome [7] | outcome [8]

O=C1c2ccccc2CN1CCCN1CCC(Oc2ccc(F)cc2)CC1
active: growth inhibition [4] 97%
inactive: growth inhibition [1] 1% | inhibition [2] 14% | inhibition [3] 3% | outcome [5] | outcome [6] | outcome [7] | outcome [8]

CCOc1ccc(C(=O)Nc2cc(Br)c3c(c2)CNCC3)cc1Cl
active: growth inhibition [4] 92%
inactive: growth inhibition [1] 8% | inhibition [2] 13% | inhibition [3] 5% | outcome [5] | outcome [6] | outcome [7] | outcome [8]

O=C(Nc1ccc(F)cc1F)NC1CCN(c2ccnc3cc(Cl)ccc23)C1 (stereo not given)
inactive: inhibition [2] 25% | inhibition [3] 1% | outcome [5] | outcome [6] | outcome [7] | outcome [8]
active: growth inhibition [1] 82% | growth inhibition [4] 100%

COc1ccc2c(c1)S(=O)(=O)N=C(N1CCCC1c1ccc(Cl)c(Cl)c1)N2C (stereo not given)
active: growth inhibition [4] 89%
inactive: growth inhibition [1] 19% | inhibition [2] -2% | inhibition [3] 0% | outcome [5] | outcome [6] | outcome [7] | outcome [8]

O=C(Nc1cccc(CN2CCCN(Cc3ccsc3)CC2)c1)c1ccc(-c2ccccc2)cc1
active: growth inhibition [4] 90%
inactive: growth inhibition [1] 11% | inhibition [2] 30% | inhibition [3] -4% | outcome [5] | outcome [6] | outcome [7] | outcome [8]

Cn1nc(C(F)(F)F)cc1-c1ccc(C(=O)Nc2ccc3c(c2)CNCC3(C)C)s1
inactive: growth inhibition [1] 36% | inhibition [2] 10% | inhibition [3] -1% | outcome [5] | outcome [6] | outcome [7] | outcome [8]
active: growth inhibition [4] 88%

COc1ccc(Nc2nc(NCc3cccnc3)cc(-c3ccc(OC)cc3)n2)cc1
inactive: growth inhibition [1] 16% | inhibition [2] -2% | inhibition [3] 3% | outcome [5] | outcome [6] | outcome [7] | outcome [8]
active: growth inhibition [4] 89%

COc1ccc2c(NN=Cc3ccccc3[N+](=O)[O-])cc(C)nc2c1
active: growth inhibition [1] 100% | growth inhibition [4] 101%
inactive: inhibition [2] 14% | inhibition [3] -4% | outcome [5] | outcome [6] | outcome [7] | outcome [8]

NCc1ccc(CNCc2cccc(-c3cccc(-c4nc5ccccc5[nH]4)c3)c2)cc1
inactive: growth inhibition [1] 11% | inhibition [2] 7% | inhibition [3] -7% | outcome [5] | outcome [6] | outcome [7] | outcome [8]
active: growth inhibition [4] 101%

COc1ccc2c(ccc3c2ncc2c(=O)n(-c4ccccc4)[nH]c23)c1
active: growth inhibition [1] 92% | growth inhibition [4] 95%
inactive: inhibition [2] -2% | inhibition [3] 4% | outcome [5] | outcome [6] | outcome [7] | outcome [8]

O=C(NCC1CCC(C(=O)NC2CCCc3ccccc32)CC1)c1ccc(O)c(-c2cccc([N+](=O)[O-])c2)c1 (stereo not given)
active: growth inhibition [1] 97% | growth inhibition [4] 99%
inactive: inhibition [2] 2% | inhibition [3] -2% | outcome [5] | outcome [6] | outcome [7] | outcome [8]

O=S(=O)(c1ccccc1C(F)(F)F)C1C[C@H]2CC[C@@H](C1)N2S(=O)(=O)c1ccc(Cl)c(C(F)(F)F)c1 (stereo not given in full)
active: growth inhibition [1] 99% | growth inhibition [4] 97%
inactive: inhibition [2] 4% | inhibition [3] -3% | outcome [5] | outcome [6] | outcome [7] | outcome [8]

O=C(/C=C/c1ccc(Cl)c(Cl)c1)NCCCCCN1CCC(NC(=O)Nc2cc(F)cc(F)c2)CC1
active: inhibition [2] 80% | growth inhibition [4] 101%
inactive: growth inhibition [1] 6% | inhibition [3] -3% | outcome [5] | outcome [6] | outcome [7] | outcome [8]

C[C@@H]1CC[C@H](NC(=O)[C@H](CC2CCCC2)NC(=O)N2CCNCC2)C(=O)CN1S(=O)(=O)c1ccccn1
inactive: growth inhibition [1] 19% | inhibition [2] 5% | inhibition [3] -2% | outcome [5] | outcome [6] | outcome [7] | outcome [8]
active: growth inhibition [4] 84%

COc1ccccc1CNC(=O)c1nn(-c2ccc(Cl)cc2)c(=O)c2ccccc12
active: growth inhibition [1] 80% | growth inhibition [4] 101%
inactive: inhibition [2] -2% | inhibition [3] 6% | outcome [5] | outcome [6] | outcome [7] | outcome [8]

CCN(CC)CCCCCNc1c2ccc(Cl)cc2nc2ccc(OC)cc12
inactive: inhibition [3] 4% | outcome [5] | outcome [6] | outcome [7] | outcome [8]
active: growth inhibition [1] 99% | inhibition [2] 96% | growth inhibition [4] 99%

CCCOc1ccc(N2C(N)=NC(N)=NC2(C)C)cc1
inactive: growth inhibition [1] 2% | inhibition [2] 1% | inhibition [3] -6% | outcome [5] | outcome [6] | outcome [7] | outcome [8]
active: growth inhibition [4] 97%

COc1ccc(Cc2cccc(C(C(=O)NCc3cc(Cl)cc(Cl)c3)N3CCN(C)CC3)c2)cc1 (stereo not given)
inactive: growth inhibition [1] 24% | inhibition [2] 8% | inhibition [3] -9% | outcome [5] | outcome [6] | outcome [7] | outcome [8]
active: growth inhibition [4] 101%

COc1cccc2cc(C(=O)N[C@@H](CC(C)C)C(=O)N[C@H](/C=N/N(C)C(=O)OC(C)(C)C)CC(=O)OC(C)(C)C)oc12
inactive: inhibition [2] 5% | inhibition [3] -8% | outcome [5] | outcome [6] | outcome [7] | outcome [8]
active: growth inhibition [1] 67% | growth inhibition [4] 87%

O=C(Nc1cccc(-c2csc(-c3nc4ccccc4[nH]3)c2)c1)c1cccnc1
active: growth inhibition [4] 98%
inactive: growth inhibition [1] 45% | inhibition [2] 18% | inhibition [3] -5% | outcome [5] | outcome [6] | outcome [7] | outcome [8]

CN(c1ccc(NC(=O)c2cccc(F)c2)cc1)C1CCCN(Cc2cccc(O)c2)C1 (stereo not given)
inactive: growth inhibition [1] 2% | inhibition [2] 13% | inhibition [3] -3% | outcome [5] | outcome [6] | outcome [7] | outcome [8]
active: growth inhibition [4] 85%

CCCCCCP(=O)(COc1ccc(CCN(CC(O)COc2cccc3[nH]c(C(N)=O)cc23)CC(O)COc2cccc3[nH]c(C(N)=O)cc23)cc1)OCCCC (stereo not given)
inactive: inhibition [2] -10% | inhibition [3] 3% | outcome [5] | outcome [6] | outcome [7] | outcome [8]
active: growth inhibition [1] 97% | growth inhibition [4] 99%

CSc1ccc2ccccc2c1CCNCCCCNCCc1c(SC)ccc2ccccc12
inactive: inhibition [3] 3% | outcome [5] | outcome [6] | outcome [7] | outcome [8]
active: growth inhibition [1] 60% | inhibition [2] 99% | growth inhibition [4] 101%

C=CCc1ccc(C2CCN(CCCCNC(=O)c3ccc(NC(=O)c4ccc(Cl)cc4)cc3)CC2)cc1
active: growth inhibition [1] 97% | growth inhibition [4] 101%
inactive: inhibition [2] 27% | inhibition [3] -5% | outcome [5] | outcome [6] | outcome [7] | outcome [8]

COc1cc(/C=C/C(=O)NC2CCC(N3CCC(c4ccccc4C)CC3)CC2)cc(OC)c1 (stereo not given)
inactive: growth inhibition [1] 11% | inhibition [3] -4% | outcome [5] | outcome [6] | outcome [7] | outcome [8]
active: inhibition [2] 51% | growth inhibition [4] 89%

COc1ccc2nccc([C@@H](O)CN3CCC(NCCOc4cccc(F)c4F)CC3)c2c1
active: growth inhibition [1] 85% | growth inhibition [4] 102%
inactive: inhibition [2] 9% | inhibition [3] 3% | outcome [5] | outcome [6] | outcome [7] | outcome [8]

COc1ccc(Nc2nccc(N3CCC(NC(=O)Nc4cc(C)ccc4C)C3)n2)cc1 (stereo not given)
inactive: growth inhibition [1] 37% | inhibition [2] 10% | inhibition [3] -8% | outcome [5] | outcome [6] | outcome [7] | outcome [8]
active: growth inhibition [4] 91%

COc1ccc(CCNCCCCCNCCc2ccc(Cl)cc2)cc1OC
active: growth inhibition [4] 101%
inactive: growth inhibition [1] -2% | inhibition [2] 32% | inhibition [3] -11% | outcome [5] | outcome [6] | outcome [7] | outcome [8]

CCCCCCOc1ccc(N2C(N)=NC(N)=NC2(C)C)cc1
active: growth inhibition [4] 98%
inactive: growth inhibition [1] 0% | inhibition [2] 5% | inhibition [3] 7% | outcome [5] | outcome [6] | outcome [7] | outcome [8]

O=C(N[C@H]1CCN(Cc2ccc(OCCCN3CCCCC3)cc2)C1)c1ccc(Oc2ccccc2)cc1
inactive: growth inhibition [1] 11% | inhibition [3] 6% | outcome [5] | outcome [6] | outcome [7] | outcome [8]
active: inhibition [2] 56% | growth inhibition [4] 96%

CC(CON1C(N)=NC(N)=NC1(C)C)Cc1ccc(Cl)cc1Cl (stereo not given)
active: growth inhibition [1] 97% | inhibition [2] 61% | growth inhibition [4] 92%
inactive: inhibition [3] 2% | outcome [5] | outcome [6] | outcome [7] | outcome [8]

COc1cccc(Nc2nc(C)cc(NC3CCN(Cc4ccccc4)CC3)n2)c1
active: growth inhibition [4] 102%
inactive: growth inhibition [1] 46% | inhibition [2] 15% | inhibition [3] 8% | outcome [5] | outcome [6] | outcome [7] | outcome [8]

Source: PubChem BioAssay
